Results as given in the supplement of paper PMC11417369.
Over roughly 25,000 sequences, “ln(normalized median fluorescence intensity)” has its median near 9.3; the highest 2% begin near 10. The sample holds the highest values, similar sequences and a random draw of the others, so the mix is not that of the screen.

These sequences were tested on PF3D7_0420300 AP2 domain 1 (GST-tagged) (assay: gcPBM binding intensity (ln(normalized median fluorescence intensity)); higher = stronger DNA binding).
Procedure, shortened: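 Binding intensity is the highest Masliner-normalised natural-log median intensity over replicate spots in either probe orientation. To obtain it, GST-tagged P. falciparum DNA-binding domains made in E. coli were incubated for 1 h on an Agilent 4 × 180k array of primer-extended double-stranded 36-bp intergenic genomic probes plus negative controls. Detection used Alexa488 anti-GST antibody with scanning at 488 nm.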

Sequence	gcPBM binding intensity (ln)
CACAGATAAATTAACACACACACACCGATATATATA [CACACA_site6049]	10.2
TATATAAATATTCGTAGTACAATACAATTATAAGTA [XGTACX_site3068]	9.15
TAATAATCCACAAGCACACACACACCCATATATATA [CACACA_site1267]	10
ATATATATATATTACACACACACAAAAAAAATAAAG [CACACA_site118]	10.4
AAAAAACACGCGCACACACACACACGCGCCCACATA [CACACA_site7106]	10.3
TATTGTATGGTAGGATATGATGTTATTTGTTATAAT [CACACA_negctrl_site202]	9.45
TAAATTAAAAAACACACACACAAAAAAAAAAAAAAA [CACACA_site2263]	10
TATAATCCATAAGAAGCACACACATATATATATATT [CACACA_site8394]	9.76
AAATAAATAAAAAACACACACAAATAAATAAATATA [CACACA_site2249]	10.1
ATTAAATACATTAACACACACACAAATAAATACATA [CACACA_site5583]	10.3
TATATATAGAAACACACACACACCAAAGCGTAGCGC [CACACA_site62]	10
ATTAAACATAAATATGCACACATATACATATATTCA [CACACA_site8850]	9.4
TATTGCCCTGGACACACACACATATATATATATATA [CACACA_site5389]	9.88
ATATATATATATCACGCACACACGAATTTTAAATAT [CACACA_site3131]	9.65
CATACACAGAAACACACACACATATATATATATATA [CACACA_site4519]	9.79
ATATTTCATCTAGCTACACACATATAATAAATTATT [CACACA_site4094]	9.53
AATAGTAAAAGATATACACACACCAAAAAATAGAAT [CACACA_site2289]	10.3
TCATAATGAAAACAAGCACACATACATAAAATAAAA [CACACA_site9069]	9.7
AATAATATTAATAAAAGTACATGTGTAATATATATA [XGTACX_site5922]	9.51
AAATATTATACAAAAAAAAAAAAAAAAAAAATATAT [CACACA_negctrl_site52]	9.39
TTAAACTTGAGACACACACACACACGGATATAAAAA [CACACA_site6495]	10.2
ATATAATATGTTGAATGTACTTAAAAAAATGTATCT [XGTACX_site5385]	9.21
AAAGAAAAAAAAAACACACACACACGCATTCAATAT [CACACA_site6169]	10.1

Sequence	gcPBM binding intensity (ln)
AATAAATATAAATACACACCCATATATATATATATA [CACACA_site5436]	9.45
TATTTTATAATTTACCGTACATTAATTGTATTATTA [XGTACX_site5722]	9.33
AACATATATATATATACATGCATATGAACAACGAAT [TGCATGCA_site93]	9.62
AAAAAACATACATACACACACATAAATATATATATT [CACACA_site2699]	10.1
TAAAATATAATAAAATGTACACGCATGCAATAGAAT [XGTACX_site7434]	9.65
AAAAACTAACTGTATTGTACTCTCTTATAAATTCAC [XGTACX_site8967]	9.15
TATATATATATATATACACACACACCCATATATATA [CACACA_site8812]	9.94
AAAAAAATAATAAAAAGTACAAAATGTAGAAAATGT [XGTACX_site5018]	9.91
GAAATAGAGAAACACACACACATATATTTATGTATT [CACACA_site3967]	9.99
AGAAAGAAAATATATACACACAAAAAAAAATATATA [CACACA_site1412]	9.93
TAAAAAAAAAAAAAAACACACATATAAATATTTATA [CACACA_site6702]	9.45
ACAAAAAAAAACGTGGTGCATTAATAATATTGTATA [GTGCAC_site9469]	9.43
AAAAAAAAAAAAAAAAAAAAACACCCAAAAAAATAT [XGTACX_negctrl_site210]	9.62
AAAAAAAAAAAAAGTACACACATACATATAAATATA [CACACA_site8533]	9.72
AAAAAAAACAGACACACACACATACAAAATATATAT [CACACA_site1449]	10.2
ACAATAAACATATATACACACACAAAAAAAAAAACA [CACACA_site8033]	10.3
CACAAATATATACATACACACATATATACACATATA [CACACA_site8024]	9.86
TAATTTTCTTTTTATCGTTTTTTTTTTTTTTTTTTT [XGTACX_negctrl_site432]	9.02
ACATCGATTTATATTCTGCACTGAAGAAACTACAAC [GTGCAC_site9967]	9.32
ATATAACAGAAACACACACACATATATATATATTAT [CACACA_site4140]	10.2
AAATTCCACGAACACACACACATATAAATAAATAAA [CACACA_site6697]	9.97
CATAATATGACATACACACACAAAAAAAAAAAAATA [CACACA_site1285]	9.91
AAATGTACAGGACGCACACACATATTTATATTTATA [CACACA_site7689]	9.67

Sequence	gcPBM binding intensity (ln)
TATAAATAAATAAACACACACAAATAAAATAAAAAA [CACACA_site7623]	10.1
AAATATAAAAAATATACACACATATATAATATATAT [CACACA_site2963]	9.55
TAGTATAATATGAACACACACACACCCACAAAAAAA [CACACA_site2009]	10
TATATATATATTTTAACACACACATATATATATTTA [CACACA_site8892]	9.63
AAGGCAAACAAACACACACACATATATACATATATA [CACACA_site2122]	9.98
TATATACCTATATACACACACATATATAAATAAATA [CACACA_site7341]	9.86
AAACATATAAACATATGTACATATAAACATATATAC [XGTACX_site5026]	9.42
AAAAAATCAAAACACACACACACACTAGAAAAAAAA [CACACA_site4909]	10.3
TAATAAATAAGACACACACACATATATATATATTAT [CACACA_site1389]	10.2
GATAAATTAAAACACACACACATATATATATATATA [CACACA_site3962]	9.67
CACAAAAATAGACACACACACATATAAATAAATATA [CACACA_site6598]	10
TAAATAAAAAGACACACACACATATTTATATTTATA [CACACA_site7135]	10
ACGTTTTATAATTAATGTACAAATATTAAAATTGCA [XGTACX_site7869]	9.07
AAAAAAATAAAGGATATACACACTAATTATATATAT [CACACA_site2812]	9.64
GGCATGACTATCTGCACACATAAAAATAAGAAATAC [CACACA_site841]	9.56
TTTATTTTATCATTTGCACACGCACGCCCACATAAA [CACACA_site353]	9.4
TTTAAATACAGACATACACACATACACCCACATATA [CACACA_site8078]	9.81
TTAAACGTACATAATACACACACATGTAGACATATA [CACACA_site8635]	9.79
CAAAAATAAATATAAACACACAATAAATAAATAAAT [CACACA_site891]	9.91
CATACACCCATACATACACACATACAGATATATATA [CACACA_site5123]	9.74
TTTAAAAAAATTCATGCACACGAAATAAAAAGCACC [CACACA_site8214]	9.71
AATGCTATCATTAATGCACACATTTAAAATTAATAT [CACACA_site3548]	9.22
TTATTTTTTCAAGAATGTACTTACGAATTGTCGTAT [XGTACX_site1363]	8.78

Sequence	gcPBM binding intensity (ln)
TATATATATATTTATACACACACATATATTTATATA [CACACA_site8054]	9.59
ACAAATGGAACTCCTACAAAAAATTTCCATAATATT [XGTACX_negctrl_site132]	9.16
ATAGTATACAGACACACACACACACGGATATAAATA [CACACA_site6914]	10.3
CGCACACGCAGACACACACACACATATAAATAAATA [CACACA_site7101]	9.86
AAAAAAAAAACAAATACACACGCACCCAAAAAAAAA [CACACA_site8166]	9.81
AACTAATAAAAAAAAAAAACATTAAACAGGACAAAT [XGTACX_negctrl_site287]	9.78
AATACATACGGACACACACACACATATATATATATA [CACACA_site5884]	10.2
ATTAAACCGTGGGAGCACACACACACACACACACAT [TGCATGCA_negctrl_site72]	10.8
CATATACATCCACATACACACATACACCCATACACA [CACACA_site5038]	9.74
GTATACATGCAAATTTTTATTTACAACCCCAAAAAG [XGTACX_negctrl_site255]	9.23
ATAAATATCATATATATACACACGTAATACATAATA [CACACA_site4001]	9.56
TTTTCAATTTTTTATGAACACACAAAAAAAAAAAAA [CACACA_site8808]	8.77
TTTTTTTTTTTTTGTAGTACATTATGTATATTTTTA [XGTACX_site7810]	9.23
TTAACAAATGGACACACACACACACCCAAAAAAAAA [CACACA_site4443]	9.91
CAATATAAAAAACACACGCACACAAAAAAAAAAAAA [CACACA_site3521]	9.79
TTACAAATAATTTGTTGTACGCTTTTTTTCTTTTTT [XGTACX_site7199]	9.48
CATACACCCATACATACACACATACATATATATATA [CACACA_site8591]	9.7
TTATGGTTATACATATGTACATATATATATATATAT [XGTACX_site1494]	9.29
TGTTATATCAATAATATATAATAATACCCTTCTTTT [CACACA_negctrl_site1682]	9.06
TTAATGGAAAAATAGGCACACACACCGATATACATA [CACACA_site8356]	9.94
